Out of some 48,000 compounds screened, about 13,000 (27%) showed an effect of 50% or more. Some of the results follow.
Tested on: Wolbachia pipientis
Test: Anti-Wolbachia Cell-Based Screen
Format: functional
Set-up: scale not given: in the data most compounds retested in dose-response had high values
Settings: 5 µM

Row | SMILES | Percent Effect [%]
1 | O=C1CC2(CCN(C(=O)c3cccc(Cl)c3)CC2)CN1 | -6.217
2 | Cc1cc(=O)n(C)cc1NC(=O)Cc1ccc(C(F)(F)F)cc1 | -20.5
3 | CC(NC(=O)CSCC#N)c1ccccc1 (centres undefined) | 5.295
4 | CC1(C)CN(Cc2cc(C3CCCCC3)no2)CC[C@]1(C)O | 3.04
5 | CN(C(=O)COC1CCCC1)C1CCN(CC2CCOC2)CC1 (centres undefined) | -27.33
6 | Cc1nnc(N2C[C@@H]3CCCO[C@@H]3[C@H](N(C)C)C2)s1 | -8.785
7 | COc1ccc(NC(=O)NCC(O)c2ccccc2F)c(OC)c1 (centres undefined) | 84.27
8 | Cc1nc(C)n(CC2CCCN2Cc2ncc(C(C)(C)C)o2)n1 (centres undefined) | 109.1
9 | O=C(c1ccccn1)N1CC(S(=O)(=O)c2ccc(Cl)cc2)C1 | 113.3
10 | NCc1cnn(-c2ccccc2C(=O)NCc2ccncc2)c1 | -9.699
11 | O=C(O)C(F)(F)F.O=C1CO[C@@H]2CN(CC3CCOC3)C[C@H]2N1Cc1cccc(F)c1 (some centres undefined) | 18.32
12 | O=C(CSCc1ccccn1)NCC1CCN(C2CC2)C1 (centres undefined) | 21.4
13 | COc1ccc2c(c1)nc1n2[C@@H](CNC(=O)c2ccccn2)COC1 | 1.575
14 | O=C(O)C(F)(F)F.O=C(c1cnccn1)N1CCO[C@H]2[C@H](OCc3cccnc3)CC[C@@H]21 | -4.658
15 | CC1(C)CN(C(=O)Nc2ccc(Cn3cccn3)cc2)CCO1 | -0.352
16 | Cc1ccc(-c2noc(CNCC3CN(C)CCO3)n2)cc1F (centres undefined) | 8.94
17 | Cc1ccc(NC2CCN(C(=O)c3ccco3)CC2)nn1 | 66.81
18 | CCc1ccccc1NC(=O)C1CN(C(C)=O)C1 | 6.296
19 | Cc1nc(C)c(C(=O)N2Cc3ccccc3OCC2Cn2ccnc2)s1 (centres undefined) | 70.21
20 | CN1CCCC(N2CCN(c3nc4ccccn4c3C#N)CC2)C1 (centres undefined) | 6.11
21 | Cn1cc(CN2CCC(CCC(=O)NC3CC3)CC2)cn1 | -12.61
22 | Cc1cccc2cc(CNCCCN3CCOCC3)c(=O)[nH]c12 | -14.11
23 | COCCc1noc(CN2CCCC(Cn3nc(C)nc3C)C2)n1 (centres undefined) | 0.4033
24 | NC(=O)C(NC1CCN(CC2CCCCC2)CC1)c1ccccc1 (centres undefined) | -8.499
25 | Cn1ccnc1CNC1CCCN(Cc2noc(C3CC3)n2)C1 (centres undefined) | -20.64

Row | SMILES | Percent Effect [%]
26 | N#Cc1ccc(N2CCC3(CCC(=O)N3CCN3CCCC3)CC2)nc1.O=C(O)C(F)(F)F.O=C(O)C(F)(F)F | 111.3
27 | Cc1ccc(-c2cc(C(=O)N(C)Cc3noc4c3CCCC4)[nH]n2)s1 | 126
28 | COc1ccc(-c2n[nH]cc2CN2CCSCC2)c(OC)c1 | 5.008
29 | Cc1ccc(C(=O)N2CCC3(CC2)COC(COc2ccccn2)C3)o1.O=C(O)C(F)(F)F (centres undefined) | 2.842
30 | COCCn1cc(CC(=O)Nc2nc3c(s2)CCC3)c2ccccc21 | 108.7
31 | COC(=O)c1sccc1S(=O)(=O)N1CCC(Oc2cnccn2)CC1 | 2.794
32 | CCN(C)C(=O)c1cc(-c2ccn(C(C)C)n2)n2ccccc12 | 6.69
33 | Cc1ccc(N2CCc3ncnc(N(C)C)c3CC2)nn1 | 103.7
34 | Cc1ccccc1-n1cnnc1SCC(=O)NCC1CCCO1 (centres undefined) | 6.164
35 | CCOCCn1c(=O)n(Cc2ccccc2F)c2cc(C(=O)O)cnc21 | -1.705
36 | CCSc1ccccc1C(=O)NCCN1CCC(c2cccs2)CC1 | 153.4
37 | O=C(NC1=NCCCN1c1ccc(Cl)cc1)c1cccc(Cl)c1 | 17.77
38 | CCCn1cnnc1CNC1CSCCSC1 | 10.77
39 | COc1ccc(C(=O)NCc2cccnc2N2CCOCC2)o1 | -8.247
40 | CN(Cc1ccsc1)C(=O)Nc1ccc(S(=O)(=O)N(C)C)cc1 | 5.237
41 | Cn1cc(CN2CCc3ncnc(C4CCOC4)c3CC2)cn1 (centres undefined) | 2.928
42 | Cc1ccc(N2CCCC(N(C)Cc3cc(C)on3)C2)nn1 (centres undefined) | -10.05
43 | Cc1ncsc1CCC(=O)N1CCCC[C@H](N(C)C)C1 | 4.231
44 | COc1c(C2CCCN2C(=O)c2ccc3[nH]cnc3c2)c(C)nn1C (centres undefined) | 128.2
45 | CCn1cnnc1CNC(=O)N(C)Cc1c(F)cccc1Cl | -9.877
46 | Cn1cc(-c2cnc(-c3ccnn3C)nc2)cc1C(=O)N1CCCC1 | 85.82
47 | CC(C)CNC(=O)c1cc2c(s1)CCN2Cc1cccnc1 | -6.846
48 | Cc1cc(CN2CCC(CNC(=O)C3(c4ccccc4)CC3)C2)[nH]n1 (centres undefined) | -1.817
49 | Cc1ccccc1C(=O)N1Cc2c(Cn3ccnc3)nn(C)c2C1.O=C(O)C(F)(F)F | -9.207
50 | Cc1nc(CN2C(=O)CC3(CCN(C(N)=O)CC3)c3ccccc32)cs1.O=C(O)C(F)(F)F | -9.244

Row | SMILES | Percent Effect [%]
51 | CN(Cc1ccsc1)C(=O)c1ccc(S(=O)(=O)NC(C)(C)C)cc1 | 98.59
52 | O=C(NCCN1CCOCC1)NCc1ccc(-n2cccn2)cc1 | -7.54
53 | CCC(CO)N(Cc1ccccn1)C(=O)c1cccc(C#N)c1 (centres undefined) | -13.95
54 | CN(C)S(=O)(=O)c1ccc(CN2CCCC2c2ccccc2)o1 (centres undefined) | 8.974
55 | O=C(NCc1ccccn1)c1nnn(-c2ccc(Br)cc2)n1 | 7.96
56 | COCCO[C@H]1CCN(Cc2cccnc2)[C@H]1Cc1cccnc1.O=C(O)C(F)(F)F.O=C(O)C(F)(F)F.O=C(O)C(F)(F)F | 107.4
57 | COCCOc1ncccc1NCc1nc2ccccc2n1C | 92.25
58 | CCCS(=O)(=O)c1ncc(CN2CCC(CO)CC2)n1CC1CCCO1 (centres undefined) | 10.89
59 | CC(C)n1cnc2ccc(NC(=O)CCCn3cccn3)cc2c1=O | 106
60 | Cc1ccnc(N2CCC(OCCN3CCCCC3)C2)n1 (centres undefined) | 14.04
61 | Cc1nc[nH]c1CN1CCOC(CCNC(=O)c2ccsc2)C1 (centres undefined) | 3.165
62 | c1ccc(CCCN2CCCC(Nc3cnc4ccccc4n3)C2)cc1 (centres undefined) | 45.74
63 | CN1CCC(NCC2(O)CCCN(Cc3ccccc3F)C2=O)CC1 (centres undefined) | -22.31
64 | O=C(Cc1ccc2c(c1)OCO2)N1CCN(c2cnccn2)CC1 | -5.983
65 | Cc1cc(N2CCC(n3cc(CN4CCC[C@@H]4CO)nn3)CC2)ccn1 | -20.23
66 | Cc1cc(CN2CCC(CNC(=O)c3noc4c3CCCC4)C2)[nH]n1 (centres undefined) | -1.453
67 | Cc1ccc(CN(C)Cc2nc3c(cnn3C)c(=O)[nH]2)o1 | 10.6
68 | CCN(C)CC1CCN(C(=O)Nc2ccc(C)cc2)C1 (centres undefined) | -10.96
69 | O=c1c2cccc(F)c2ncn1CCN1CCNCC1 | -5.542
70 | COc1cc(CNCc2ccco2)ccc1OCCO.Cl | -24.56
71 | Cc1c(NCc2cccc(C#N)c2)cccc1S(=O)(=O)NC1CC1 | -25.48
72 | Cc1nc(CNC(=O)CC2C(=O)NCCN2CCC(C)C)n[nH]1 (centres undefined) | 13.35
73 | CN(Cc1cccnc1)[C@@H]1CN(C(=O)c2ccoc2)[C@@H]2CCCO[C@H]12.O=C(O)C(F)(F)F.O=C(O)C(F)(F)F | 116.4
74 | NC(=O)Cn1nc(-c2ccccc2F)ccc1=O | 144.8
75 | O=C(NCC(O)c1cccc(F)c1)c1cccnc1O (centres undefined) | -4.303

Row | SMILES | Percent Effect [%]
76 | Cc1nc(C)n(CC2CCCN(CC(=O)Nc3c(C)n[nH]c3C)C2)n1 (centres undefined) | -12.55
77 | COc1cc(C)c(C(C)Nc2ncc(C(N)=O)cc2Cl)cc1OC (centres undefined) | -11.51
78 | Cc1cc(C)nc(NC2CCC(=O)N(C)C2)n1 (centres undefined) | -12.68
79 | CN1CCCN(C(=O)c2nc3c(o2)CN(S(C)(=O)=O)C3)CC1 | 89.92
80 | Cc1nnc(C(C)N2CCc3[nH]c4ccc(Cl)cc4c3C2)o1 (centres undefined) | 96.73
81 | Nc1nc(CCCNC(=O)c2ccccc2C2CCNC2)cs1 (centres undefined) | 16.63
82 | O=C(N1CCCC1)N1CCn2c(nnc2C2CCCN2)C1 (centres undefined) | 124.8
83 | COCC(=O)N1CC[C@]2(O)CCN(Cc3ccsc3)C[C@@H]2C1 | 113.5
84 | C[C@@H]1CN(C(=O)c2cc(COc3ccc4c(c3)OCO4)[nH]n2)C[C@H](C)O1 | -15.32
85 | Cc1ncsc1-c1nnc(C2CCN(Cc3cccc(Cl)c3)CC2)o1 | 113.8
86 | COCc1nccc(C2CCCN(Cc3cccc(C#N)c3)C2)n1 (centres undefined) | -9.239
87 | COc1ccc(C[C@H]2CN(C3CCOCC3)CC[C@@H]2OCC2CC2)cc1.O=C(O)C(F)(F)F | -34.49
88 | O=C(Nc1ccccc1)c1cccc(S(=O)(=O)NC[C@@H]2C[C@H](F)CN2)c1 | 3.3
89 | Fc1ccc(OCC2CCCO2)c(NCc2noc(C3CC3)n2)c1 (centres undefined) | 2.456
90 | Cc1nc(CN2C(=O)C[C@@H]3[C@@H]2CCN3S(C)(=O)=O)cs1 | 77.62
91 | Cn1cccc1C(=O)N1CCCC2(CCCN2Cc2cccnc2)C1 (centres undefined) | 0.2442
92 | CCn1cc(CN2CCC(CNC(C)=O)CC2)cc1C#N | 3.567
93 | O=S(=O)(NCCc1ccccc1C(F)(F)F)N1CCOCC1 | 96.69
94 | CC(O)CN1CCc2[nH]nc(C(c3ccccc3)c3ccccc3)c2C1 (centres undefined) | 0.8234
95 | Cn1ccc(CN2CCC(c3ccccc3)CC2)cc1=O | 1.288
96 | Cc1ccc(C2CCCN2Cc2nc(-c3ccco3)no2)cc1 (centres undefined) | 6.26
97 | Cc1nc(N(C)C2CCCCC2)ncc1C(C)NC(=O)c1cscn1 (centres undefined) | -3.92
98 | Cc1cc(C(C)NC(=O)c2ccc(O)nc2)c(C)o1 (centres undefined) | 2.609
99 | Cc1n[nH]c(C2CN(C(=O)c3scnc3C)CCO2)n1 (centres undefined) | -53.57

— ChEMBL document CHEMBL3988442, “University of Dundee, Small-Polar-MMV Screening Library” (2021)
